Screens deposited in PubChem by National Center for Advancing Translational Sciences (NCATS).
RXFP1 antagonist – blocks the human relaxin receptor RXFP1 | Q9HBX9 | 0.59% of 350,000 active | activity change, negative = inhibition, % at 57.5 µM | HEK293-RXFP1, relaxin-stimulated cAMP HTRF, 30 min; active compounds read low;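 active = activity change of -60% or lower, but not beyond a set lower limit; inconclusive = change between -60% and -40%, or beyond the set limit; inactive = change above -40%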; note: % is set by controls: 0 for no effect and ±100 for the full control effect
gsp antagonist – antagonists of gsp mutant (McCune-Albright syndrome); 0.4% of 340,000 active; AID 624288; Potency, µM (series often up to 76.9 µM), for the others: top-dose activity change, negative = inhibition, hits mostly inhibitors; gsp-mutant cells, cAMP HTRF, 30 min; calls by dose curve; cell line not stated here;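 note: intracellular cAMP measured with PDE inhibitor Ro 20-1724 present during compound exposure; potency is the fitted concentration of half-maximal effect; % is set by controls: 0 for no effect and ±100 for the full control effect; nearly all actives have a fitted effect of over 65% in size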
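Measurement of cellular cAMP by homogeneous time-resolved fluorescence following a 30 min compound exposure at 37C. The PDE inhibitor […] was present throughout; the assay buffer was DPBS with 0.05% BSA and 0.005% Tween 20.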
TSHR antag – human thyrotropin receptor antagonism; TSHR-expressing cells, TSH-stimulated cAMP HTRF, 2 h; active compounds read low; P16473; activity change, negative = inhibition, % at 11.5 µM; 0.2% of 330,000 active;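 active = activity change below a set negative limit, meaning inhibition stronger than a set level, cut at about -70% in these data; inconclusive = activity change between two set negative limits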; note: % is set by controls: 0 for no effect and ±100 for the full control effect
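TSHR-expressing cells were treated with compounds, then stimulated with TSH at EC80 (4nM final) for 2 hours at 37 deg C. Cellular cAMP was measured by HTRF competition between lysate cAMP and cAMP-d2 for a cryptate-labelled anti-cAMP antibody.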
gsp agonist – agonists of gsp mutant (McCune-Albright syndrome); gsp mutant cells, cAMP HTRF, 30 min; Potency, µM (series often up to 76.9 µM), for inactives: at the highest dose activation (cAMP increase), actives largely listed as activators; 0.13% of 340,000 active; AID 624287; active = well fitted activation curve with a large enough effect; inconclusive = small, poorly fitted or top-dose-only effect, or another doubt; inactive = no such curve, though single readings can be large or run the other way; cell line not stated here;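 note: phosphodiesterase inhibitor Ro 20-1724 added with compounds to block cAMP breakdown; potency is the fitted concentration of half-maximal effect; nearly all actives have a fitted effect of over 60% in size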
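Cells in DMEM/10% FBS with G418 were pretreated with compounds in DMSO plus […] (300 uM stock) for 30 min at 37C. cAMP was measured by HTRF (cAMP-d2 plus anti-cAMP antibody-K) after 30 min at room temperature.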
RXFP1 agonist – activates the human relaxin receptor RXFP1. HEK293T-RXFP1 cAMP TR-FRET, 30 min; response scale: percent of porcine relaxin response, buffer zero. Potency, µM (titrated, usually from 57.5 µM), for inactives: at the top dose activation, most hits filed as activators. 0.3% of 370,000 active; active = well fitted activation curve with a large enough effect; inconclusive = small, poorly fitted or top-dose-only effect; note: potency is the fitted concentration of half-maximal effect; % is set by controls: 0 for no effect and ±100 for the full control effect; nearly all actives have a fitted effect of over 60% in size
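HEK293T cells stably expressing RXFP1 were pretreated with the PDE4 inhibitor Ro 20174, exposed to compounds for 30 min at 37C, lysed, and cAMP was read by TR-FRET. Data normalized to buffer (basal) and 29 nM porcine relaxin (100%).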
An asterisk follows results filed as active; ? = inconclusive; · = no result given; [ ] = remark or other dose. Hits are enriched below; roughly 1% of the tested compounds scored in any of these assays.

SMILES	RXFP1 antagonist	gsp antagonist	TSHR antag	gsp agonist	RXFP1 agonist
CCc1cccc(NS(=O)(=O)c2cc(-c3cnc(C)o3)ccc2OC)c1	·	·	·	·	1%
CC(C)c1nnc(NC(=O)c2nc(SCc3ccc(F)cc3)ncc2Cl)s1	·	·	·	·	-1%
Cc1ccc(CCNC(=O)c2ccc(CNS(=O)(=O)c3ccc(F)cc3)cc2)cc1	-71*	·	·	·	-1%
O=C1c2cccc3c([N+](=O)[O-])ccc(c23)C(=O)N1c1ccc(Cl)cn1	-31	15%	-89*	?	3%
COc1ccc(S(=O)(=O)Nc2cccc(-c3ccc(N4CCCCCC4)nn3)c2)cc1OC	-8	25µM*	-13	-4%	-3%
C/C(=N\NC(=O)c1ccccc1[N+](=O)[O-])c1ccc(Br)s1	-66*	2%	-19	-6%[15.4 µM]	1%
Cc1cc(-c2ccccc2)nc(SCc2ccc(C(=O)O)o2)n1	-11	-8%[15.4 µM]	-21	-1%	-1%
CCc1nc(N2CCN(C(=S)NCCCOC)CC2)c2c3c(sc2n1)CCCC3	-2	7.1µM*	-15	-7%	3%
Fc1ccc(-n2c(-c3ccc4c(c3)OCO4)n[nH]c2=S)cc1Cl	-25	1%	-8	?	4%
CCOc1ccc(NC(=O)CSc2nc3ccsc3c(=O)n2C(C)CC)cc1 (stereo not given)	2	·	·	·	-1%
O=C(Nc1ccc(Br)cc1F)c1ccc2c(c1)N(Cc1ccccc1)C(=O)CS2=O (stereo not given)	-72*	?	-3	-14%	-1%
Cc1ccc(S(=O)(=O)c2cnc(SCC(=O)Nc3ccccc3C(F)(F)F)[nH]c2=O)cc1C	·	·	·	·	5%
CCc1ccc(C(=O)NC2=NC(c3cc(OC)ccc3OC)CC(=O)N2)cc1 (stereo not given)	-5	·	·	·	12%
O=C(CSc1ccc2nnc(-c3cccnc3)n2n1)Nc1ccccc1	12	9%	19	?	16µM*
O=C(O)/C=C/C(=O)Nc1ccc(C2(c3ccc(NC(=O)/C=C/C(=O)O)cc3)c3ccccc3-c3ccccc32)cc1	-61*	1%	-86*	-19%	0%
CCCCN1C(=O)c2[nH]nc(-c3ccccc3O)c2C1c1cc(Br)c(O)c(OC)c1 (stereo not given)	-89*	·	·	·	-1%
COc1ccc(CCNC(=O)Cn2nc(C)n3c(cc4cc(F)ccc43)c2=O)cc1OC	3	·	·	·	3%
O=C(OCC(=O)c1ccc[nH]1)c1ccccc1	-5	14%	4	-13%	-1%
O=S(=O)(/N=S1\CC=CCN1S(=O)(=O)c1ccccc1)c1ccccc1 (stereo not given)	-110*	50µM*	·	26%	·
Cc1ccc(-c2csc(Nc3ccc(C(=O)O)cc3)[n+]2Cc2ccccc2)cc1	-26	-11%	-39	-3%	13%
O=C(CCCCCn1c(=O)c2sccc2n(Cc2ccccc2Cl)c1=O)NCc1ccc2c(c1)OCO2	-6	·	·	·	32µM*
COc1ccc2c(c1)CCc1c(C(=O)N3CCCc4ccccc43)noc1-2	-20	40µM*	-26	-5%	-1%
COc1ccc(CN(C)CC(=O)Nc2cc3oc4ccccc4c3cc2OC)c(OC)c1	-15	?	12	-27%	3%
O=C(c1ccc(N2CCCCC2)c([N+](=O)[O-])c1)N1CCN(c2ccccn2)CC1	0	-10%	-2	9%	0%
CN(C)Cc1c(C(=O)N/N=C/c2cccc(OCc3ccc(F)cc3)c2)nnn1-c1nonc1N	5	7%	2	14%[15.4 µM]	0%
Cc1sc2ncnc(N3CCC(C(=O)N(C)CC(=O)Nc4ccccc4Cl)CC3)c2c1C	4	?	-24	-18%	2%
CC(=O)NCCNc1nc2c(-c3ccccc3)nnn2c2ccccc12	6	7%	-38	22µM*	5%
Cc1ccccc1OCC(=O)Nc1ccc2nc(SCC(=O)N3CCOCC3)sc2c1	?	·	·	·	3%
